This is part of a sample that, as a whole, favours compounds with a hit. Of some 79,000 tested, about 15% had one in any assay. Unmarked numbers belong to inactive results. No stated cut-off is given here; in the data, active means growth inhibition above about 70%; inactive means the rest. Where a SMILES comes first, the peptide text is derived from it. [ ]: non-standard residue; d: D form. The star is where a group is joined. ξ: configuration not given here. ξF = NC(Cc1ccccc1)C(=O)O; ξL = CC(C)CC(N)C(=O)O; ClAc = O=C(CCl)*

A short description of the assay: NCI Yeast Anticancer Drug Screen. Data for the mlh1 rad18 strain (AID 175). The settings on record: S. cerevisiae mlh1 rad18 strain growth inhibition; at 50.0 µM; active compounds read high. In a few lines:
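Genetically defined yeast (DNA repair-deficient) exposed to compounds; growth inhibition determined relative to vehicle.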
With `CCCCCCCCCCCCCCCc1cc(=S)n(C)c2ccc(C)cc12`, the growth inhibition is 16.1%.

Turning to `CCn1c2[n+](c3ccccc31)CCC2`, the growth inhibition was 3.65%.

Turning to `ClCCCC1(CCCCl)OCCO1`, the growth inhibition was -2.2%.

In the case of `CCOc1ccc(NC(=O)C2CCC(C)(C(=O)O)C2(C)C)cc1` (stereo not drawn), the growth inhibition was -0.8%.

In the case of `CCC(C)NCCNCCNC(C)CC` (stereo not drawn), the growth inhibition is 0.8%.

As for `CC(=O)NCc1cc(CNC(C)=O)c(C)cc1C`, the growth inhibition is -23.6%.

Take `CS(=O)(=O)c1ccc(NN)c([N+](=O)[O-])c1` (tested in a mixture with another compound): the growth inhibition is -39.1%.

With `O=C(NNCN1C(=O)c2ccccc2C1=O)c1ccccc1`, the growth inhibition is -4.7%.

As for `OC(c1ccc(F)cc1)(c1cccs1)C1CC1` (stereo not drawn), the growth inhibition is -20.2%.

In the case of `CCOC(=O)CN1C(=O)C(=O)c2ccccc21`, the growth inhibition was 24.4%.

On to `CCN(CC#N)c1ccc(Nc2cc(Cl)ccc2Cl)cc1`, for which the growth inhibition is 0.3%.

Regarding `C(=N\N=C\c1c[nH]c2ccccc12)/c1c[nH]c2ccccc12`, the growth inhibition is 0.25%.

In the case of `COc1cccc(CNc2ccc(SC)cc2)c1OC`, the growth inhibition was 18.9%.

In the case of `Oc1cc(Br)ccc1C=Nc1ccc(N2CCCCC2)cc1`, the growth inhibition is 17.8%.

Turning to `COc1ccc(-c2cc(=O)c3c(O)cccc3o2)cc1`, the growth inhibition is -1.35%.

For the molecule `O=S(=O)(O)c1ccc(-c2ccccc2)cc1`, the growth inhibition is -5.4%.

Turning to `CC(C)CC(NC(=O)CCl)C(=O)NCC(=O)O` (stereo not drawn) (ClAc-[ξL]-Gly-OH), the growth inhibition was -3.75%.

`CCOC(=O)c1nc2cc(C)c(C)cc2[nH]c1=O`: the growth inhibition is -1.85%.

`CCCCCCCCCOCC(O)COc1ccccc1[N+](=O)[O-]` (stereo not drawn): the growth inhibition is -5.5%.

On to `C(=C/c1ccc(/C=C/c2ccccc2)cc1)/c1ccccc1`, for which the growth inhibition is -26.8%.

Turning to `CCCN(CCC)CCC(=O)OCC`, the growth inhibition was -10.9%.

Regarding `O=C(O)/C=C/C(=O)Nc1cc(Cl)ccc1Cl`, the growth inhibition is 24.6%.

Regarding `Cc1ccc(CNc2ccc(I)cc2)cc1`, the growth inhibition was 33.9%.

For the molecule `COc1ccc(CCN2C(=O)CSC2=S)cc1OC`, the growth inhibition is -2.6%.

As for `O=[N+]([O-])c1cc([N+](=O)[O-])c2nc3ccccn3c2c1`, the growth inhibition was -11.7%.

`O=Cc1ccc2c(c1Cl)C(=O)c1ccccc1C2=O`: the growth inhibition was 68.3%.

Take `Cc1ccc(N2C(=O)CC(Sc3ccccc3N)C2=O)cc1Cl` (stereo not drawn): the growth inhibition was -11.9%.

Take `Cc1ccc(N2CSC(=S)N(c3ccc(C)cc3)C2)cc1`: the growth inhibition is 46.6%.

For the molecule `COc1ccc(C(=O)CC2CCCC(CC(=O)c3ccc(OC)cc3)N2C)cc1` (stereo not drawn), the growth inhibition is 30.4%.

Consider `Cc1ccc(NC(=S)NCCO)cc1`, for which the growth inhibition was -13.6%.

For `CC(C)c1nc(-c2ccccc2)c(-c2ccccc2)[nH]1`, the growth inhibition is 54.7%.

`O=C(Cc1cccc2ccccc12)N/N=C/c1ccc2c(c1)CCC2`: the growth inhibition was -8.45%.

`Cc1nc2c(Cl)cc(Cl)c(Cl)c2s1`: the growth inhibition is 51.1%.

Consider `CCOC(=O)C(=Cc1c[nH]c2ccc(Br)cc12)C(=O)OCC`, for which the growth inhibition is -5.15%.

With `NC(Cc1ccccc1)C(=O)NCC(=O)NCC(=O)O` (stereo not drawn) (H-[ξF]-Gly-Gly-OH), the growth inhibition is 4.55%.

`S=C=NC1CCCCCCCCCCC1`: the growth inhibition is 36.6%.

Regarding `Cc1cc(Cl)ccc1NCN1C(=O)c2ccccc2C1=O`, the growth inhibition was 15.8%.

Take `Cc1ccc(COC(=O)c2cccnc2)cc1`: the growth inhibition was 8.65%.

The record behind these values is PubChem BioAssay (NCI).
